Test results from the supplement of paper PMC10646978.
± gives the standard deviation.

Assays:
Details in all cases: modulator concentration 10 µM
[1] = test system: RAW-Dual (murine macrophage reporter line); assay: NF-kB reporter (SEAP) activity fold change vs agonist alone; higher = enhanced NF-kB activity
Summary of the method: (§1)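 RAW-Dual murine macrophage reporter cells were plated at 50 000 per well in 384-well plates, pin-transferred compound to 10 μM final, and pre-incubated for 1 hour at 37 °C before a PRR agonist was added and the cells incubated overnight. NF-κB activity was read from supernatant SEAP with QUANTI-Blue at 620 nm absorbance, and IRF activity from Lucia luciferase with QUANTI-Luc by luminescence. Each signal was expressed as fold change by dividing by the mean agonist-only control on the same plate. Two replicate plates were averaged, with errors obtained by propagation.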

[2] = test system: RAW-Dual (murine macrophage reporter line); assay: IRF reporter (Lucia luciferase) activity fold change vs agonist alone; higher = enhanced IRF activity
Summary of the method: as §1

[3] = test system: RAW-Dual (murine macrophage reporter line); assay: viability score (confluency relative to resting cells, overnight) (fraction); higher = more viable, active = viable (0.7 or more)
Summary of the method: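 RAW-Dual macrophages in 384-well plates were treated overnight with compound at 10 μM final. IncuCyte imaging recorded confluency, and IncuCyte software built two confluency masks across every imaged well. The viability score expresses confluency relative to resting cells and was judged against a cutoff, which a compound met only if both masks exceeded 70% of resting cells.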

[4] = agonist: CpG ODN 1826 0.5 ug/mL

SMILES	NF-kB reporter [1, 4]	NF-kB reporter ([1]; agonist: LPS 0.1 ug/mL)	NF-kB reporter ([1]; agonist: MPLA […])	IRF reporter ([2]; agonist: 3'3'-cGAMP 10 ug/mL)	IRF reporter ([2]; agonist: LPS 0.1 ug/mL)	IRF reporter ([2]; agonist: MPLA […])	viability score [3]
COc1ccc(N(CC(=O)NCCc2ccc(OC)c(OC)c2)S(=O)(=O)c2ccc(OC)c(OC)c2)cc1	0.951 ± 0.083	0.994 ± 0.062	0.934 ± 0.12	1.01 ± 0.041	1.44 ± 0.18	1.2 ± 0.11	1.01 (active)
CC(=O)Oc1cc2c(s1)CCN(C(C(=O)C1CC1)c1ccccc1F)C2.Cl (configuration not stated)	0.767 ± 0.1	0.727 ± 0.11	0.77 ± 0.043	0.779 ± 0.073	1.01 ± 0.088	0.998 ± 0.12	0.983 (active)
Cc1cccc(CS(=O)(=O)N2CCC(S(=O)(=O)c3nccn3C)CC2)c1	1.04 ± 0.078	1.02 ± 0.082	0.983 ± 0.038	1.04 ± 0.088	0.979 ± 0.089	1.05 ± 0.12	0.998 (active)
CC(C)Sc1ccc(CC(=O)NC2CCN(c3cc4c(nn3)CCCC4)CC2)cc1	0.556 ± 0.041	1.19 ± 0.11	1.02 ± 0.076	0.847 ± 0.04	1.26 ± 0.27	1.51 ± 0.47	0.973 (active)
Nc1ccccc1NC(=O)c1ccc(CNC(=O)OCc2cccnc2)cc1	2.23 ± 0.17	1.53 ± 0.14	1.96 ± 0.052	0.17 ± 0.033	0.252 ± 0.025	0.298 ± 0.029	0.913 (active)
CC1(C)COC(=O)C1=NNc1ccc([N+](=O)[O-])cc1	1.02 ± 0.1	1.09 ± 0.073	1.03 ± 0.039	1.03 ± 0.21	1.05 ± 0.13	1.18 ± 0.1	0.998 (active)
Cc1cccc(C(=O)Nc2cccc([N+](=O)[O-])c2C)c1	1.1 ± 0.067	1 ± 0.062	0.86 ± 0.095	0.964 ± 0.04	1.33 ± 0.15	1.12 ± 0.099	0.992 (active)
O=[N+]([O-])c1ccc(-n2cccc2C=NNc2nc(N3CCCCC3)nc(N3CCCCC3)n2)cc1	0.994 ± 0.087	1.01 ± 0.12	0.926 ± 0.054	0.907 ± 0.039	1.38 ± 0.12	1.05 ± 0.1	1 (active)
COc1ccccc1OCCNCC(O)COc1cccc2[nH]c3ccccc3c12 (configuration not stated)	0.0926 ± 0.0072	0.894 ± 0.057	0.892 ± 0.084	1.26 ± 0.086	1.53 ± 0.11	1.53 ± 0.16	0.957 (active)
COC(=O)C1=CN(CC2CCCO2)C=C(C(=O)OC)C1c1ccc(F)cc1 (configuration not stated)	1.06 ± 0.065	0.875 ± 0.069	1.22 ± 0.063	0.886 ± 0.062	0.95 ± 0.046	0.961 ± 0.13	0.996 (active)
CSCCC(NC(C)=O)C(=O)N1CCc2nc3ccc(F)cn3c(=O)c2C1 (configuration not stated)	1.05 ± 0.097	1.05 ± 0.088	0.906 ± 0.074	0.97 ± 0.085	1.24 ± 0.15	1.13 ± 0.12	1.01 (active)
Cc1cccc(C(=O)N2CCCC(c3nnc(CC(C)(C)C)o3)C2)c1 (configuration not stated)	0.877 ± 0.037	0.942 ± 0.16	1.35 ± 0.08	0.924 ± 0.043	1.33 ± 0.3	1.36 ± 0.47	0.944 (active)
CCCCCOC(=O)COc1ccc(S(=O)(=O)c2ccc(OCC(=O)OCCCCC)cc2)cc1	0.959 ± 0.079	0.964 ± 0.094	1.12 ± 0.14	1.02 ± 0.032	1.33 ± 0.21	1.61 ± 0.25	1.03 (active)
CCCCCOC(=O)CSc1nnc(-c2ccc(Cl)cc2Cl)o1	0.957 ± 0.076	0.981 ± 0.083	0.99 ± 0.048	1.07 ± 0.23	1.04 ± 0.051	1.02 ± 0.14	1 (active)
COC(=O)C1=C(C)NC(C)=C(C(=O)O[C@@H]2CCCN(Cc3ccccc3)C2)[C@@H]1c1cccc([N+](=O)[O-])c1.Cl	0.323 ± 0.024	0.587 ± 0.034	1.31 ± 0.036	0.31 ± 0.018	1.05 ± 0.12	1.25 ± 0.18	0.997 (active)
CCN(CC)Cc1cc(Nc2ccnc3cc(Cl)ccc23)ccc1O.Cl.Cl	0.199 ± 0.011	0.753 ± 0.073	0.774 ± 0.046	1.19 ± 0.075	1.03 ± 0.11	1.47 ± 0.16	0.873 (active)
Cc1ccc2[nH]c3nc(NN)nnc3c2c1	1.03 ± 0.079	0.929 ± 0.077	0.967 ± 0.024	0.913 ± 0.05	0.998 ± 0.077	0.836 ± 0.071	1 (active)
Cc1ccc(-c2cc(-c3ccccc3)nc(NN=Cc3ccc(Br)cc3)n2)cc1	0.976 ± 0.18	1.08 ± 0.084	1.01 ± 0.12	1.11 ± 0.031	1.07 ± 0.1	1.4 ± 0.21	0.997 (active)
Cc1cn([C@H]2C=C[C@@H](CO)O2)c(=O)[nH]c1=O [Prestw-1279]	1.13 ± 0.11	1.05 ± 0.13	0.957 ± 0.077	0.969 ± 0.074	0.94 ± 0.092	0.877 ± 0.13	0.998 (active)
CCC1=C(C)CN(C(=O)NCCc2ccc(S(=O)(=O)NC(=O)N[C@H]3CC[C@H](C)CC3)cc2)C1=O	1.08 ± 0.085	1.08 ± 0.062	1.03 ± 0.066	1.22 ± 0.23	0.95 ± 0.067	0.915 ± 0.14	0.996 (active)
CC[C@H](Nc1ncnc2[nH]cnc12)c1nc2cccc(F)c2c(=O)n1-c1ccccc1	1.18 ± 0.27	0.973 ± 0.11	1.04 ± 0.067	0.641 ± 0.023	0.763 ± 0.073	0.997 ± 0.18	0.964 (active)
Cl.O=C1c2cccc3c2[C@H](CCC3)CN1[C@@H]1CN2CCC1CC2	1.03 ± 0.17	0.655 ± 0.053	0.823 ± 0.11	0.582 ± 0.022	0.918 ± 0.17	0.987 ± 0.12	0.974 (active)
CCN1CC(CCN2CCOCC2)C(c2ccccc2)(c2ccccc2)C1=O (configuration not stated)	1.18 ± 0.32	1.04 ± 0.072	1.05 ± 0.067	0.874 ± 0.03	1.28 ± 0.14	1.29 ± 0.24	1.01 (active)
Ic1ccc2c3ccc(I)cc3c3[nH]c(-c4ccccc4)nc3c2c1	1.03 ± 0.094	1.07 ± 0.14	1.11 ± 0.042	0.814 ± 0.054	1.05 ± 0.1	1.31 ± 0.19	0.995 (active)
Nc1nc(Cl)nc2c1ncn2[C@@H]1O[C@H](CO)[C@@H](O)[C@@H]1F	2.13 ± 0.16	1.41 ± 0.13	1.4 ± 0.087	1.08 ± 0.26	1.01 ± 0.045	0.918 ± 0.15	0.482 (inactive)
COc1nn(C)cc1C(=O)Nc1ccc(C(=O)NCCN2CCOCC2)cc1	1.02 ± 0.052	1.03 ± 0.083	0.893 ± 0.042	0.979 ± 0.049	1.28 ± 0.096	1.13 ± 0.23	0.994 (active)
